Measurements reported in the supplement of paper PMC13380429.
Values without a mark were called inactive.

System: Vero E6 infected with SARS-CoV-2
Test: SARS-CoV-2 infection rate relative to infected DMSO; higher = more infection, active = 60 or less
Details: 24 h

Which SARS-CoV-2 infection rate does the source give for `c1coc(-c2nnc3sc(C4CCCCC4)nn23)c1` [cardionogen-1] (10 µM) here?
The SARS-CoV-2 infection rate was 89%.

For `Cc1nnsc1C(=O)Nc1ccc(-n2nc(C(F)(F)F)cc2C(F)(F)F)cc1` (10 µM), which SARS-CoV-2 infection rate is on record?
The SARS-CoV-2 infection rate was 106%.

For `CN1CCN(c2cccc(Nc3nc4c(-c5ccc(S(C)(=O)=O)cc5)cccn4n3)c2)CC1` (0.833333 µM), which SARS-CoV-2 infection rate is on record?
Its SARS-CoV-2 infection rate is 106%.

For `NCCCC[C@H](NC(=O)[C@@H]1CCCN1C(=O)[C@@H]1CSSC[C@H](N)C(=O)N[C@@H](Cc2ccc(O)cc2)C(=O)N[C@@H](Cc2ccccc2)C(=O)N[C@@H](CCC(N)=O)C(=O)N[C@@H](CC(N)=O)C(=O)N1)C(=O)NCC(N)=O` [lypressin] (10 µM), which SARS-CoV-2 infection rate is on record?
The SARS-CoV-2 infection rate was 91%.

`COc1cc(NC(=O)c2ccccn2)ccc1Cl` (10 µM) was tested. Which SARS-CoV-2 infection rate did it give?
Its SARS-CoV-2 infection rate is 96.5%.

With `C#Cc1cccc(Nc2ncnc3cc(OCCOC)c(OCCOC)cc23)c1` [erlotinib] (10 µM) as the molecule, how does the SARS-CoV-2 infection rate read?
The SARS-CoV-2 infection rate was 116%.

`CC(=O)OCC1=C(C(=O)O)N2C(=O)[C@@H](N)[C@H]2SC1` [7-aminocephalosporanic-acid] (10 µM) was tested. Which SARS-CoV-2 infection rate did it give?
The SARS-CoV-2 infection rate was 104%.

`COC(=O)CCC(=O)CN` [methyl-aminolevulinate] (10 µM) was tested. Which SARS-CoV-2 infection rate did it give?
Its SARS-CoV-2 infection rate is 90%.

With `CN(C(=O)CN1C(=O)COc2cc(Cl)c(Cl)cc21)[C@@H](CN1CCCC1)c1ccc(-c2cccc(C(N)=O)c2)cc1` (0.833333 µM) as the molecule, how does the SARS-CoV-2 infection rate read?
Its SARS-CoV-2 infection rate is 104%.
